In PubChem BioAssay AID2289 (National Center for Advancing Translational Sciences (NCATS), 2010):
Out of some 340,000 compounds screened, about 3,300 (0.97%) were called active. Roughly 9% stayed inconclusive and do not appear here. Calls follow the shape of the dose curve; as a rule, active = well fitted inhibition curve with a large enough effect; inconclusive = small, poorly fitted or top-dose-only effect, or effect the other way; inactive = flat fitted curve, though single readings scatter. This is one part of the list.

test: qHTS Assay for Modulators of miRNAs and/or Inhibitors of miR-21; conditions: HeLa miR-21-FLuc reporter, luciferase luminescence, 48 h; actives lower the signal; also: nearly all actives have a fitted effect of over 55% in size
Description: MLSCN Grant: 1 R21 NS059478-01 Assay Provider: Qihong Huang, The Wistar Institute NCGC Assay Overview: MicroRNAs (miRNAs) are endogenously encoded small (~20-25 nucleotides), nonprotein-coding RNAs that are involved in post-transcriptional repression of target messenger RNAs (mRNAs) (Le and Hannon, 2004). Estimated to be involved in the regulation of 30% of all protein-coding mRNAs (Filipowicz et al., 2008), miRNAs play a significant role in many biological processes including cellular differentiation and tissue development (Ghildiyal and Zamore, 2009).
NCGC Assay Protocol Summary: Reagents: HeLa cells stably expressing firefly luciferase (FLuc) under the control of a CMV promoter (upstream) and a miR-21 binding sequence directly downstream of the gene. These cells endogenously express miR-21. Control compounds used were compound C3 (provided by collaborator), N6-phenyladenosine (MP Biomedicals, 0215379625), and DMSO. Assay Summary: 6uL of HeLa miR-21-FLuc cells in assay buffer (DMEM, Invitrogen #21063-029; 10% FBS, HyClone #SH30071.03) were dispensed at 2000cells/well (3.3 x 10^5 cells/mL) into Greiner solid-white TC-treated 1536-well plates using a Multidrop Combi (Thermo Fisher Scientific). Plates were incubated for one hour at 37 degree Celsius, 95% humidity, 5% CO2. These assay plates were then treated with 23nL of compound or DMSO using a Kalypsys pin tool, which allows for delivery of a 24-point titration of each compound to the assay plate, with a final compound concentration ranging from approximately 40uM to 5pM. Assay plates were then incubated for 48 hours. After incubation, plates were allowed to come to RT for one hour prior to delivery of 3uL of 3X luciferase detection reagent. After a 15 minute incubation to allow for cell lysis, luciferase activity was measured using a ViewLux CCD imager (PerkinElmer), with an average exposure time of 2-12 seconds. Keywords: NIH Roadmap, MLPCN, MLSMR, qHTS, miR-21, microRNA, firefly luciferase, FLuc.
Potency is read from the fitted curve at half-maximal effect.

Potency, active:
Clc1ccc(OCCSc2ncccn2)cc1 3.69 µM
CN(c1ccccc1)c1nc2ccsc2c(=O)s1 12.6 µM
COc1cc(/C=N/N(C)c2ccccc2)ccc1O 2.61 µM
Cc1ccccc1C(=O)Nc1nnc(S(=O)(=O)N2CCCCCC2)s1 1.65 µM
O=C(Nc1ccccc1F)N1CCc2ccccc2C1 4.65 µM
COc1cc(Cl)ccc1OCc1cc(C(=O)N(C)CC2CCCCO2)no1 (stereo not drawn) 10.4 µM
COc1ccc(N2Cc3ccccc3C2=NC(=O)c2cccc([N+](=O)[O-])c2)cc1 13.1 µM
Cc1ccc(Nc2ncnc(-n3cccc3)n2)cc1Cl 2.33 µM
Cc1ccc(-c2nc3cccnc3s2)cc1NS(C)(=O)=O 4.14 µM
CNC(=O)c1ccc(NC(=O)/C=C/c2cccc(F)c2)cc1 10.4 µM
CCN1CCN(Cc2ccc(NC(=O)Nc3ccc(SC)cc3)cc2)CC1 14.7 µM
c1ccc2c(c1)ccc1nnc(SCc3ccc4c(c3)OCCO4)n12 16.5 µM
Cc1ccccc1-c1ncnn1-c1sc2c(c1C#N)CCCCC2 1.31 µM
COC(=O)c1sc(-c2ccc(Cl)cc2)cc1N 4.14 µM
COc1ccc2oc(C(=O)NC3CCCCC3)c(C)c2c1 2.93 µM
Cc1cc(C(=O)N(C)C)sc1-c1ccccc1 5.21 µM
COc1cccc(/C(C)=N/Nc2ncc(Cl)cc2Cl)c1 16.5 µM
COc1ccc(C2=NN(C(=O)CN3CCOCC3)C(c3nc4ccccc4[nH]3)C2)cc1 (stereo not drawn) 10.4 µM
COc1ccc(OCc2cc(C(=O)N3CCOCC3)no2)c(Cl)c1 2.07 µM
O=C(NCCc1c[nH]c2ccccc12)c1ccc(Cl)cc1 7.36 µM
CCOc1ccc(NC(=O)Nc2cc(C)ccc2F)cc1 1.85 µM
O=C(COc1ccccc1Br)Nc1ccc2c(c1)OCCCO2 0.927 µM
O=C(CSc1ccc(-c2ccccc2)nn1)c1ccccc1 16.5 µM
COc1ccc(N/C=C/C(=O)c2ccc3c(c2)OCO3)cc1OC 13.1 µM
O=C(Nc1ccccc1C(F)(F)F)c1cc2ccccc2o1 1.17 µM
C=C(C)C1Cc2cc3ccc(=O)oc3cc2O1 (stereo not drawn) 16.5 µM
CN(C)c1ccc(-c2nnc(-c3cccnc3)o2)cc1 1.31 µM
CCc1ccc2nc(N3C(=O)C(O)=C(C(=O)c4ccco4)C3c3cccs3)sc2c1 (stereo not drawn) 6.56 µM
N/C(=N\O)c1ccc(N2CCN(c3ncccc3C(F)(F)F)CC2)nc1 4.65 µM
O=C(CSc1nc(-c2ccc(F)cc2)cs1)N1CCOCC1 6.56 µM
C/C(=N\N=C(/N)c1nonc1N)c1ccc2c(c1)OCO2 0.521 µM
CCOc1ccc(/C=C/C2=NNC(=O)CC2)cc1 5.85 µM
BrCCOCCOc1ccc2ccccc2c1 18.5 µM
COc1cccc(/C(C)=N/N=C(\C)c2cccc(OC)c2)c1 4.14 µM
Cc1ccc(-c2nn(-c3ccccc3)cc2CO)cc1 14.7 µM
CC(=O)N(c1nnc(-c2cccc(C)c2)s1)C1CCCC1 8.26 µM
CCc1ccccc1NC(=O)CSc1nc(C)c(C(=O)Nc2ccccc2)c(-c2ccc(Cl)cc2)c1C#N 23.3 µM
COc1ccc(/C(N)=N/OC(=O)C2CCCCC2)cc1OC 2.93 µM
COc1ccc(N=Nc2ccc3ccccc3c2)c(O)c1 0.233 µM
CC(C)c1nnc(NC(=O)COc2ccccc2[N+](=O)[O-])s1 9.27 µM
Cc1nn(-c2ccc3ccccc3c2)c(=O)c2ccccc12 2.93 µM
Cc1cccc(NC(=S)NNC(=O)c2csc(C(C)C)c2)c1 3.69 µM
COc1cccc(C(=O)NCCn2ccc3ccccc32)c1 5.21 µM
CCOc1ccc(C2=NNC(c3cccs3)=Nc3ccc(OC)cc32)cc1OCC 18.5 µM
O=C1NCC2=C1C(c1ccccc1)Nc1ccccc1N2 (stereo not drawn) 14.7 µM
CC1=NN(C(N)=S)C(=O)C1N=Nc1cccc(Cl)c1 (stereo not drawn) 7.36 µM
CCSc1nnc(NC(=O)c2ccccc2)s1 1.31 µM
COc1ccc(-c2cc(C)nc3c(-c4ccccc4)cnn23)cc1 0.233 µM
Cc1ccc2nc(-c3ccc(NC(=O)CN4C(=O)c5ccccc5C4=O)cc3)sc2c1 1.65 µM
Clc1cccc(Cl)c1CSc1nnc2ccccn12 16.5 µM
Cc1cccc(NC(=S)NNC(=O)c2csc(C)c2)c1 2.93 µM
Cc1ccc(NC(=O)c2cc3ccccc3oc2=N)cc1 0.0736 µM
CCOC(=O)c1cn2nc(Oc3ccccc3)ccc2n1 5.85 µM
N#Cc1ccc(-c2cccnc2)nc1SCC(=O)c1ccccc1 5.85 µM
Cc1cc(SCC(=O)c2ccccc2)nc(=O)[nH]1 4.14 µM
Cc1csc(Nc2ccc(Cl)cc2)n1 10.4 µM
Cc1ccc(Cn2nnc3c(=O)[nH]c(C4CCCN(S(=O)(=O)c5ccccc5)C4)nc32)cc1 (stereo not drawn) 18.5 µM
Cc1cccc(NC(=O)Cc2noc3ccccc23)c1 5.85 µM
O=C(CCCOc1ccc(Cl)cc1Cl)Nc1ccccn1 11.7 µM
O=C1/C(=C/c2cccs2)CCC/C1=C\c1cccs1 1.65 µM
COc1ccccc1OCCCn1c(=O)sc2ccccc21 9.27 µM
NC(=O)c1ccsc1NC(=O)c1cc(=O)c2ccccc2o1 0.329 µM
Cc1cccc(NC(=S)NNC(=O)c2ccc3c(c2)OCO3)c1 0.464 µM
O=C(O)c1ccc(N/N=C/c2ccc(-c3ccccc3Cl)o2)cc1 0.293 µM
N=c1oc2cc(O)ccc2cc1C(=O)Nc1nc2ccccc2s1 1.04 µM
O=C(Nc1ccc2oc(-c3ccccc3)nc2c1)c1ccccc1F 1.31 µM
O=C(O)CC/C(=N/NC(=O)c1cccs1)c1ccccc1 2.07 µM
CCOC(=O)CSc1nc2cc3c(cc2cc1C#N)OCCO3 0.147 µM
Clc1ccc2c(c1)[C@H]1OCC[C@H]1[C@@H](c1ccco1)N2 5.85 µM
O=S(=O)(Cc1cc(-c2ccc(Cl)cc2)no1)c1ccccc1 4.65 µM
COc1cccc2[nH]c(=O)c(-c3ccccc3)cc12 1.65 µM
COc1ccc(-c2csc(N3CCOCC3)n2)cc1OC 5.85 µM
Nc1c(Br)cc2oc(-c3ccccc3)nc2c1Br 2.07 µM
O=C(NCCCn1ccnc1)c1cc(-c2cccs2)on1 14.7 µM
CN(C)c1ccc(/C=C/c2nnnn2-c2ccccc2)cc1 1.65 µM
Cc1ccc2oc(C(=O)N(C)Cc3ccon3)c(C)c2c1 4.14 µM
CCCC(=O)Nc1ccc(NC(=O)C23CC4CC(CC(C4)C2)C3)cn1 18.5 µM
COC(=O)CSc1nc2cc(OC)ccc2cc1C#N 0.233 µM
CC(=O)c1sc2nc(-c3cccs3)ccc2c1N 14.7 µM
COc1cc(N2Cc3ccccc3C2)ccc1C=O 5.21 µM
O=C(Nc1nnc(-c2ccccc2F)s1)C1CCCO1 (stereo not drawn) 1.85 µM
Cc1ccc2c(c1)sc1nc(=O)n(-c3ccccc3)c(=O)n12 0.131 µM
CN1CCc2c(sc3c2C(=O)NC(c2cccc(OC(=O)c4cccs4)c2)N3)C1 (stereo not drawn) 18.5 µM
Fc1cccc(Cl)c1CSc1nnc(-c2ccncc2)o1 14.7 µM
COc1cccc(CNc2nc3nc(C)c(Cl)c(C)n3n2)c1 10.4 µM
O=C(NCCc1ccccc1)Nc1ccc(Cl)cc1 1.65 µM
Cn1c(C2=C(O)CN(Cc3ccccc3)C2=N)nc2ccccc21 14.7 µM
COc1ccc(CNC(=O)Nc2cccc(Cl)c2)cc1 3.69 µM
Cc1cccc2nc(COc3ccc(Cl)c4cccnc34)cn12 16.5 µM
Cc1cc(C(=O)Nc2ccc3ccccc3c2)oc1C 0.293 µM
COc1ccc2cc3cc(C(=O)N4CCCCCC4)oc3nc2c1 0.414 µM
O=C(NNC(=S)Nc1ccccc1)c1ccc2ncccc2c1 8.26 µM
Cc1cc(NC(=O)CCC2CCCCC2)no1 16.5 µM
Cc1cc(C)c(C#N)c(SCc2nnc(-c3ccccc3[N+](=O)[O-])o2)n1 3.69 µM
Cc1cccc(-n2ncc3c(NC4CCCCC4)ncnc32)c1 0.414 µM
Cc1ccc(OCC(=O)O/N=C(\N)c2ccncc2)c(C)c1 4.14 µM
CN1CCc2c(sc(NC(=O)C3COc4ccccc4O3)c2C(N)=O)C1 (stereo not drawn) 9.27 µM
Clc1nc(-c2cccnc2)nc2scc(-c3ccccc3)c12 7.36 µM
Cc1ccc(NC(=O)c2cnc3ccccc3n2)cc1C 1.31 µM
O=c1[nH]cnc2scc(-c3ccc(-c4ccccc4)cc3)c12 0.521 µM
COc1ccc2nc3oc(C(=O)N4CCCCC4)cc3cc2c1 1.04 µM
O=C(OCc1csc(-c2ccccc2)n1)c1ccccc1O 9.27 µM
Cc1nc(COC(=O)c2c(C)nn(-c3ccccc3)c2C)cs1 16.5 µM
O=C(COc1ccc(Cl)cc1)Nc1ccc(-c2nc3cc(Cl)ccc3o2)c(O)c1 7.36 µM
CC(C)(C)c1ccc(/C=C/C(=O)N2CCOCC2)cc1 6.56 µM
O=C(N/N=C/c1ccccc1[N+](=O)[O-])c1cccs1 2.93 µM
CCSc1nc(N)nc(-c2cccs2)c1C#N 16.5 µM
O=C(/C=C/Nc1ccccc1F)c1ccc(Br)cc1 0.293 µM
